Assay outcomes (PubChem BioAssay)
Hits are enriched below; roughly 2.1% of the tested compounds scored in any of these assays.
TDP43 rescue = TDP-43 toxicity inhibition in yeast | TDP-43 expressing yeast growth rescue, BacTiter-Glo, 24 h | AID 652104 | Potency, µM (doses to about 46.1 µM), usual class: activators | 1.8% of 410,000 active; note: nearly all actives have a fitted effect of over 50% in size
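Galactose-induced TDP-43 yeast, OD600=0.02, compound pinned; 24 hr, 30 deg C; BacTiter-Glo luminescence for growth. Inhibitors of TDP-43 toxicity read as activators.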
aSyn yeast inh = rescues yeast growth from alpha-synuclein toxicity; AID 652106; 0.14% of 370,000 active; Potency, µM (doses to about 46.1 µM), actives largely listed as activators; Yeast expressing alpha-synuclein, growth rescue, BacTiter-Glo, 24 h; note: nearly all actives have a fitted effect of over 65% in size
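Rescue of yeast growth: cells expressing toxic alpha-synuclein, induced in galactose at OD600 0.02, incubated with compound 24 h at 30 C. ATP luminescence quantified growth; inhibitors of toxicity appear as activators.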
Abeta yeast res = compounds reversing amyloid beta toxicity in yeast; 0.063% of 410,000 active; yeast expressing A-beta42, growth rescue, OD600, 48 h; response scale: 0% DMSO, 100% iron-clioquinol control; Potency, µM (titrated, usually from 46.1 µM), most hits filed as activators; AID 1347071; note: nearly all actives have a fitted effect of over 55% in size
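Yeast growth medium received pinned compounds, then yeast cells expressing toxic A-beta were added; plates incubated at 30 C for 48 hr. Growth read as absorbance at 600 nm, normalized to DMSO and equimolar FeCl3 plus clioquinol controls.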
FUS suppressor = FUS proteinopathy suppression in yeast; S. cerevisiae FUS-expressing, growth rescue, OD600, 24 h; Potency, µM (top dose mostly 76.6 µM), hits mostly activators; 0.24% of 390,000 active; note: nearly all actives have a fitted effect of over 55% in size
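Yeast FUS proteinopathy model; galactose-induced FUS (2%), starting OD 0.005. Cpds in dilution series, 24hr, 30C, 99% humidity. Abs 600 nm growth. Pos ctrl CP55940 (top 92uM final); neg ctrl DMSO.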
Numbers stand for hits; – = inactive; ? = inconclusive; · = no result given; [ ] = remark or other dose. Calls come from the whole dose curve; as a rule, active = well fitted curve in the direction sought with a large enough effect; inconclusive = small, poorly fitted or top-dose-only effect, or another doubt; inactive = no such curve, though single readings can be large; an effect the other way counts as inactive or inconclusive.

SMILES | TDP43 rescue | aSyn yeast inh | Abeta yeast res | FUS suppressor
CCCNC(=O)c1cc(C2CCCCN2S(=O)(=O)c2cccc3cccnc23)on1 (stereo unspecified) | – | – | – | –
COc1ccc(-n2nc(C(=O)Nc3ccc(C(C)=O)cc3)nc2-c2ccccc2)cc1 | 22µM | · | – | –
O=C(Nc1ccc(Cl)cc1Cl)Nn1cnnc1 | – | – | – | –
CCOc1ccccc1NC(=O)CN(c1ccc(C)cc1)S(=O)(=O)c1c(C)noc1C | – | – | – | –
Cc1ccc(OCC(=O)Nc2nnn(C)n2)c(C)c1 | – | – | – | –
Fc1cccc(C[n+]2csc3ccccc32)c1 | 3.5µM | – | – | ·
CCOC(=O)c1noc2ncnc(NCc3ccccc3OC)c12 | 28µM | · | – | –
O=C(Nc1cccc(NC(=O)c2cccnc2Cl)c1)c1ccco1 | – | – | – | –
O=C(Nc1ccc(N2CCN(C(=O)c3cccs3)CC2)cc1)c1ccc(Br)o1 | 25µM | – | – | –
Cc1cccc(S(=O)(=O)Nc2ccc(S(=O)(=O)Nc3nccs3)cc2)c1 | – | – | – | –
CCCCn1c(SCC(=O)Nc2cc(NC(=O)c3ccco3)ccc2C)nc2ccccc2c1=O | – | – | – | 32µM
COc1ccc(-c2nnc(SCC(=O)NCc3cccs3)n2C)cc1 | – | – | – | –
Cc1noc(-c2ccccc2OCC(=O)Nc2ccccc2[N+](=O)[O-])n1 | 20µM | · | – | –
CCc1cc2c(N3CCN(c4ccccc4)CC3)ncnc2s1 | 13µM | – | – | –
Cc1csc(NC(=O)CSc2ccc([N+](=O)[O-])cn2)n1 | 13µM | – | – | –
CC1(C(=O)Nc2ccccc2)CCN1C(=O)C1(c2ccc(Cl)cc2)CC1 (stereo unspecified) | – | – | – | –
O=C(COC(=O)c1ccc2ncsc2c1)NCc1ccc(F)cc1 | – | – | – | –
CC1CCCCN1C(=O)CN1CCC(c2nc3ccc(Cl)cc3[nH]2)CC1 (stereo unspecified) | – | – | – | –
COc1ccc(NC(=O)c2ccccc2-c2ccccc2)cc1 | –[9.22 µM] | – | – | –
c1ccc(-c2n[nH]c3c2CCC3)cc1 | ? | – | ? | –
CCCn1ccc2c(OCC(=O)Nc3cc(C)ccc3C)cccc2c1=O | ? | · | – | ?
Cc1ccc(O)c(Sc2cc(C)ccc2O)c1 | 22µM | ? | ? | –
COc1cccc(NC=C2C(=O)OC(C)(C)OC2=O)c1 | ? | – | – | –
CC(C)=CCC/C(C)=C/CNCC(=O)N1c2ccccc2[C@]2(c3ccccc3)C[C@@H]3C(=O)N(C/C=C(\C)CCC=C(C)C)CC(=O)N3[C@H]12 | · | · | · | 13µM
CCc1c(-c2ccccc2)nc2ccccc2c1C(=O)NCc1ccc(C)cc1 | 35µM | · | – | ?
SMILES | TDP43 rescue | aSyn yeast inh | Abeta yeast res | FUS suppressor
O=C(COc1ccc2ccccc2c1)NC1CC(=O)N(c2ccccc2)C1 (stereo unspecified) | – | · | – | –
COc1c(C)cc(Br)cc1C(=O)Nc1cccc(-c2nc3ncccc3o2)c1 | 13µM | – | – | –
CCc1ccc2nc(N(Cc3cccnc3)C(=O)Cc3ccccc3)sc2c1 | 28µM | · | – | –
O=C(NCCC1=CCCCC1)NC12CC3CC(CC(C3)C1)C2 | 16µM | – | – | –
Cc1ccc(-c2nnn(CC(=O)N(CC3CCCO3)C(C(=O)NC3CCCC3)c3ccc(O)cc3)n2)o1 (stereo unspecified) | – | – | – | 28.2µM
O=C(NC(=S)Nc1ccc(S(=O)(=O)N2CCCC2)cc1)C1CC1 | – | – | ? | –
N#Cc1c(-c2ccc3c(c2)OCO3)csc1N | 15.8µM | – | – | –
Cc1cc(N2CCN(c3ccccc3)CC2)n2cnnc2n1 | – | · | – | –
COc1ccc(-c2nn(C)c3sc(C(=O)N4CCN(c5ccccc5F)CC4)cc23)cc1OC | 20µM | · | – | –
COC(=O)c1ccccc1NC(=O)c1cc2nc(C3CC3)cc(C(F)(F)F)n2n1 | – | – | – | –
Clc1cccc(N2CCN(Cc3nnc(-c4ccccc4)o3)CC2)c1 | 11.2µM | – | – | –
Cn1nc(C(=O)N2CCN(c3ccccc3F)CC2)c2c1-c1ccccc1SC2 | 18µM | · | – | –
O=C(Nc1cccc(C(F)(F)F)c1)c1sc(Cl)nc1C(F)(F)F | 13µM | – | 10µM | –
COc1ccc(-n2ncc(C(=O)NCc3ccc4c(c3)OCO4)c2C2CCN(C(=O)OC(C)(C)C)CC2)cc1 | – | · | – | 32µM
CSc1nnc(C(C)(C)C)c(=O)n1/N=C/c1ccccc1 | – | – | – | –
COc1ccc(S(=O)(=O)N2CCC(C(N)=O)CC2)c2ccccc12 | – | – | –[9.22 µM] | –
CCc1ccc(NC(=O)c2cnn(-c3ccccc3)c2-n2cccc2)cc1 | –[9.22 µM] | · | – | –
O=C(O)c1[nH]c2ccccc2c1C(c1c(F)cccc1Cl)c1c(C(=O)O)[nH]c2ccccc12 | – | – | – | –
Cc1cccc(NC(=O)CCn2nc(-c3ccccc3)c3ccccc3c2=O)c1 | 20µM | · | – | ?
COc1ccc(CCNC(=O)c2cc(-c3ccccc3)on2)cc1OC | – | – | – | –
CSc1ccc(Cl)c(C(=O)OCC(=O)NCC(C)C)c1 | 14µM | – | – | –
CCCCCOc1ccc(C(=O)N(Cc2ccccc2)C2CCS(=O)(=O)C2)cc1 (stereo unspecified) | 20µM | · | – | ?
Cc1[nH]nc2c1C1(CCN(C(=O)OCc3ccccc3)CC1)C(C#N)=C(N)O2 | – | – | – | –
O=C(COC(=O)Cc1n[nH]c(=O)c2ccccc12)Nc1c(Br)cc([N+](=O)[O-])cc1Br | – | – | – | –
COc1cccc(C2CC(c3cccs3)=NN2C(=O)c2ccco2)c1O (stereo unspecified) | 25µM | ? | – | –
SMILES | TDP43 rescue | aSyn yeast inh | Abeta yeast res | FUS suppressor
C/C(=N\OC(=O)c1ccc(F)cc1)c1sc(-c2ccccc2)nc1C | – | – | –[9.22 µM] | –
Cc1cnn(C(=S)NCCc2ccccc2)c1 | 11µM | – | – | –
O=C(NCC1CCCO1)c1cc2c([nH]c3ccccc32)c(-c2cccc(Cl)c2)n1 (stereo unspecified) | 20µM | – | – | ?
O=C(O)c1ccc(/C=N/Nc2cccc(C(F)(F)F)c2)cc1 | ? | – | – | –
CCOC(=O)C1CCN(C(=O)c2c(C)oc3c2C(=O)c2ccccc2C3=O)CC1 | – | – | – | –
CSc1nc2ccccc2n1Cc1cccc([N+](=O)[O-])c1 | – | – | – | –
Cc1ccc(C(=O)Nc2cccc(NC(=O)c3ccc(C)o3)n2)o1 | 7.9µM | – | – | –
COc1ccc(-c2csc(C(O)c3ccc(F)c(OC)c3)n2)cc1 (stereo unspecified) | 22µM | 18µM | ? | ?
Cc1ccc(NC(=O)CN2C(=O)CCSc3ccccc32)c(C)c1 | 16µM | – | – | –
Cc1ccc(CNC(=O)c2ccc(CSCc3ccccc3C)o2)cc1 | ? | · | – | –
